Each structure is given as a SMILES string. Results filed as inconclusive are left out. Activity calls are given as the source filed them. No stated cut-off is given here; in the data, active means fluorescence slope change above about 50%; inconclusive means mostly about 31% to 49%; inactive means weaker than that.

Chain of ATP-dependent translocase ABCB1 (Homo sapiens) (P08183 whole entry, looked up): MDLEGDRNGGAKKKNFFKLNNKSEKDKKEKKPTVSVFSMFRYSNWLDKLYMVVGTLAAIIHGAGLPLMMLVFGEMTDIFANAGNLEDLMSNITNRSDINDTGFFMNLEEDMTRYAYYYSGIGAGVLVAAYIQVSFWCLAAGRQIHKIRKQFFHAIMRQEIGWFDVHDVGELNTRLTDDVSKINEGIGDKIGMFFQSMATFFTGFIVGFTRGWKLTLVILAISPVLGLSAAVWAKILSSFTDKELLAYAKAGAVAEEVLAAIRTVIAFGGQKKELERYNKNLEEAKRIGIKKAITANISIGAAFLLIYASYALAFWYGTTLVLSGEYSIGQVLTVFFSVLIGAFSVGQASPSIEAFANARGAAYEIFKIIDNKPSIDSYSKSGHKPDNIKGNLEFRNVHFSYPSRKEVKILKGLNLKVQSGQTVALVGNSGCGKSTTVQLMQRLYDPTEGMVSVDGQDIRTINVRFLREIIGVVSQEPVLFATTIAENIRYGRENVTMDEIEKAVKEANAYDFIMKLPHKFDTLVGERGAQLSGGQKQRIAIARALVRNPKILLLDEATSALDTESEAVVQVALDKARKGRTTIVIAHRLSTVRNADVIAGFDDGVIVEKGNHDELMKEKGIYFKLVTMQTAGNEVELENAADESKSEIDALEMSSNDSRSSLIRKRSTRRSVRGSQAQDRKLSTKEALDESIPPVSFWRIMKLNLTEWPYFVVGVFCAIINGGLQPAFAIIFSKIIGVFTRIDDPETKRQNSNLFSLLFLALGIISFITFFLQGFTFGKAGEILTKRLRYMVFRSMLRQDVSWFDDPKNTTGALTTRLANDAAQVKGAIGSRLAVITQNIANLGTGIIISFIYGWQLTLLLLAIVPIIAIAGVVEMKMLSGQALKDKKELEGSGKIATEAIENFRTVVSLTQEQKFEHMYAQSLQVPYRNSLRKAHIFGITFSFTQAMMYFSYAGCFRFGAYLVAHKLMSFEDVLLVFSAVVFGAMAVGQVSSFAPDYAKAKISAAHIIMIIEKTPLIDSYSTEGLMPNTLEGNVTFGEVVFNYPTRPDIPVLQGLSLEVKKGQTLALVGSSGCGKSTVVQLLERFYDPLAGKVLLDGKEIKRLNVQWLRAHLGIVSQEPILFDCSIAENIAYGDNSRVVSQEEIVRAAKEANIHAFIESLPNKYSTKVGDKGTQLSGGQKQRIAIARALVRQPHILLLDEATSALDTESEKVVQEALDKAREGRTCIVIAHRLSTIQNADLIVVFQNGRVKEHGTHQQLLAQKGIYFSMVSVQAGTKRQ

The experiment addresses ATP-dependent translocase ABCB1 (Homo sapiens) (UniProt P08183). Briefly: MDR1 (ABCB1) efflux transporter inhibition, cell-based (AID 377). To be noted: MDR1-expressing cells, fluorescent substrate accumulation slope; hits give high values; concentration not given here.
Turning to `Cc1ccc(S(=O)(=O)NC(=O)NN2CC3CCCC3C2)cc1` (stereo not drawn), the fluorescence slope change is 10.5% (inactive).
The value for `COc1cc2nc(N3CCN(C(=O)C4COc5ccccc5O4)CC3)nc(N)c2cc1OC` (stereo not drawn) was 75.1% (active); that for `C=CC(N)CCC(=O)O` (stereo not drawn) was 52.2% (active); that for `CCOC(=O)C1=C(C)NC(C)=C(C(=O)OC)C1c1cccc(Cl)c1Cl` (stereo not drawn) was 28.6% (inactive).
In the case of `CC(=O)OC(C)C[N+](C)(C)C` (stereo not drawn) it was -0.2% (inactive).
`Cc1cc2c(C(C)C)c(O)c(O)c(C=O)c2c(O)c1-c1c(C)cc2c(C(C)C)c(O)c(O)c(C=O)c2c1O`: the fluorescence slope change was 93.5% (active).
For `CCc1oc2ccccc2c1C(=O)c1cc(Br)c(O)c(Br)c1`, the fluorescence slope change is 56.7% (active).
Consider `CCOC(=O)n1ccn(C)c1=S`, for which the fluorescence slope change was 99.3% (active).
As to `O=C(c1ccc(F)cc1)C1CCN(CCn2c(=O)[nH]c3ccccc3c2=O)CC1`, the fluorescence slope change was -1% (inactive).
With `NC(N)=NC(=O)Cc1c(Cl)cccc1Cl`, the fluorescence slope change is 82% (active).
The value for `COc1cc(C(=O)OCCCN2CCCN(CCCOC(=O)c3cc(OC)c(OC)c(OC)c3)CC2)cc(OC)c1OC` was 100% (active); that for `COc1cc(OC)c(C(=O)CCCN2CCCC2)c(OC)c1` was 82.5% (active); that for `COC(=O)Nc1nc2ccc(C(=O)c3cccs3)cc2[nH]1` was 103% (active).
In the case of `CCOC(=O)C1=C[C@]2(CC)CCCN3CCc4c(n1c1ccccc41)[C@@H]32` it was 107% (active).
For the molecule `CCN(CC)Cc1cc(Nc2ccnc3cc(Cl)ccc23)ccc1O`, the fluorescence slope change is 54.8% (active).
The value for `CCOC(=O)OC(C)OC(=O)[C@@H]1N2C(=O)[C@@H](NC(=O)[C@H](N)c3ccccc3)[C@H]2SC1(C)C` (stereo partly drawn) was 97.9% (active).
The value for `COc1cc2c3cc1Oc1cc(ccc1O)C[C@@H]1c4c(cc(OC)c(O)c4Oc4ccc(cc4)C[C@@H]3N(C)CC2)CC[N+]1(C)C` was 8.4% (inactive); that for `Cc1scc2c1N(C(=O)CN1CCN(C)CC1)c1ccccc1NC2=O` was 65.1% (active).
Regarding `COc1ccc2nc(S(=O)Cc3ncc(C)c(OC)c3C)[nH]c2c1` (stereo not drawn), the fluorescence slope change is 50.5% (active).
On to `Oc1cc(O)c2c(c1)O[C@H](c1ccc(O)c(O)c1)[C@H](O)C2`, for which the fluorescence slope change is -0.6% (inactive).
With `CN1CCC(=C2c3ccccc3C=Cc3ccccc32)CC1`, the fluorescence slope change was 178% (active).
In the case of `CN1CCN(C(c2ccccc2)c2ccccc2)CC1` it was 59.4% (active); in that of `C[C@]12C=CC(=O)C=C1CC[C@H]1[C@@H]3C[C@@H](O)[C@](O)(C(=O)CO)[C@@]3(C)C[C@H](O)[C@@]12F`, 27% (inactive).

Source of the values: PubChem BioAssay.
